Screening data: PubChem BioAssay, several laboratories
A selection: hits, their analogues and other compounds. The true share with any hit is near 5.4%.
CSC inhib: cancer stem cell viability inhibitors, primary screen, luminescence; cancer stem cell-like cells viability; AID 2717, 2010; inhibition, % at 7.5 µM; 300,000 tested, 1.1% active; in the data active = inhibition above about 75%; tested in HMLE shEcad cells
MPTP inh: mitochondrial permeability transition pore inhibitors, primary screen, biochemical, isolated mouse mitochondria, absorbance; 360,000 tested, 1.4% active; Ca2+ swelling absorbance, 30 min; inhibition, % at 10 µM;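 active = inhibition of 50% or more, scaled per plate between neutral and stimulator controls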;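 also: 0% = DMSO wells given calcium and 100% = 1 mM EGTA wells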
Calb FLC: C. albicans growth inhibition with fluconazole, primary screen, CaCi-2 strain, Alamar Blue fluorescence | growth inhibition, % (test concentration not listed) | 300,000 tested, 0.57% active | AID 1979, 2009 | C. albicans CaCi-2 (fluconazole-resistant clinical isolate) + fluconazole, 48 h;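 active = growth inhibition above about 58% in most replicates, limit read from the data, passing the limit was not always enough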;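 also: all wells also contain fluconazole at 8 µg/ml as a sub-toxic cotreatment; 0% = median of DMSO wells and 100% = median of geldanamycin control wells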
SKKanGAS inh: S. pyogenes SKKanGAS growth inhibitors in kanamycin, primary screen, streptokinase expression inhibitor project, SKKanGAS strain, BacTiter-Glo luminescence; 6 h; inhibition, % at 7.5 µM; 300,000 tested, 1.3% active; AID 1662, 2009;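 active = mean replicate score, as percent of positive control median, at least 50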;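 also: strain carries kanamycin resistance gene driven by streptokinase promoter and grows in 40 µg/ml kanamycin; loss of luminescence reflects streptokinase promoter inhibition or plain growth inhibition; 0% = median of DMSO wells and 100% = positive control at its reference dose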
Beta apoptosis: inhibitors of cytokine-induced beta cell apoptosis, primary screen, luminescence | INS-1E cytokine-induced death, ATP luminescence, 48 h; percent of positive-control rescue, neutral wells zero | protection from apoptosis, % (test concentration not listed) | 300,000 tested, 0.8% active | AID 435005, 2010;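 active = Every replicate reaches about 75%, or at least half do and their mean reaches it too, limit read from the data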;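 also: 0% = cytokine-treated negative control wells and 100% = positive control rescue; higher means more ATP so stronger rescue from cytokine killing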
Mdm2 MdmX PPI: inhibitors of human Mdm2-MdmX association, primary screen, cell-based, luminescence, split luciferase, SaOS-2, uHTS | Protein Mdm4 (Homo sapiens) + E3 ubiquitin-protein ligase Mdm2 (Homo sapiens), … | SaOS-2 split-luciferase Mdm2/MdmX complementation | inhibition, % at 8 µM | 330,000 tested, 3% active | AID 485346, 2010;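 active = inhibition of at least 50% at 8 µM in the primary screen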
Target sequence (O15151 whole entry, looked up): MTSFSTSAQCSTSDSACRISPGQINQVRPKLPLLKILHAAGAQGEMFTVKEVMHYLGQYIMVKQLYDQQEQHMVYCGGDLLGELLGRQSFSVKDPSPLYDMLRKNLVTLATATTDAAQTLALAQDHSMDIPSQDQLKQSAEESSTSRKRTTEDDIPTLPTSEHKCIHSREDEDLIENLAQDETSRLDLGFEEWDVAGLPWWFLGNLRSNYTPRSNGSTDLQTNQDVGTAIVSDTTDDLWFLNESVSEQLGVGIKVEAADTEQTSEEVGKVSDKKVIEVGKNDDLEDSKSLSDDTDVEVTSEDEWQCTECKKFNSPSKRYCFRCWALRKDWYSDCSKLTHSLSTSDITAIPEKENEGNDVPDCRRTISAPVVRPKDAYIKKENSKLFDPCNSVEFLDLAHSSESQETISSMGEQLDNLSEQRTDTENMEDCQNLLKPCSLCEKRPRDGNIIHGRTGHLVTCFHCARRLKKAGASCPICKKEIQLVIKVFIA
Target sequence (Q00987 whole entry, looked up): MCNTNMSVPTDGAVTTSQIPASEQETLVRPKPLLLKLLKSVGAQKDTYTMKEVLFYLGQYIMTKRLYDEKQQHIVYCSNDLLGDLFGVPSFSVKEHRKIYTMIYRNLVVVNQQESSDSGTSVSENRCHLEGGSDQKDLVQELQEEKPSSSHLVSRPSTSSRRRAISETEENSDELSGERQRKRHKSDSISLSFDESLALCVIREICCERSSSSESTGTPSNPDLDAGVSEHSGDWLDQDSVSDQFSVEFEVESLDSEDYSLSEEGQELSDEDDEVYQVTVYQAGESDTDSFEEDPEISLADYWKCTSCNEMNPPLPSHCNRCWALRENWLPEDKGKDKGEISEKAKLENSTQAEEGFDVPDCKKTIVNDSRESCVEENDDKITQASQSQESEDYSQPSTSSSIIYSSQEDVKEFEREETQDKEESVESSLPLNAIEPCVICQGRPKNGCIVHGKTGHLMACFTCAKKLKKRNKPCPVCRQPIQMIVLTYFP
Mdm2-MdmX conf: Mdm2-MdmX complex disruptors, retested hits, confirmation, luminescence, single concentration | Mdm2-MdmX binding, luminescent assay | inhibition, % at 8 µM | 10,000 tested, 55% active | AID 489028, 2010 | shares compounds with Mdm2 MdmX PPI; in the data active = inhibition above about 40%
FLuc counter: full-length luciferase signal inhibition, confirmation, counter-screen for Mdm2/MdmX interaction inhibitor project, cell-based, single concentration, SaOS-2; shares compounds with Mdm2 MdmX PPI; SaOS-2 full-length luciferase counterscreen, luminescence; inhibition, % at 8 µM; 6,200 tested, 77% active;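 active = mean inhibition at 8 µM reaching about 37%, which flags the compound as non-specific, limit read from the data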;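 also: p53-null SaOS-2 cells with luciferase driven by a doxycycline-inducible promoter; compound on cells about two nights before reading with doxycycline added after day one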
The depositor's hits bear a star.

What do the screens show for `Cc1nc2c(=O)n(-c3cccc(C(F)(F)F)c3)nc(C)c2s1`?
CSC inhib: -7; MPTP inh: 2; Calb FLC: -4; SKKanGAS inh: -1; Beta apoptosis: 0; Mdm2 MdmX PPI: 18

Results for Cc1cccc(-n2ncc3c2CCCC3NC(=O)c2cccs2)c1C (configuration not stated) ?
MPTP inh: 10

Results for COc1ccc(N=C2NN=C(c3c(C)[nH]c4ccccc34)CS2)cc1 ?
CSC inhib: 101*; MPTP inh: 2; Calb FLC: 0; SKKanGAS inh: inconclusive; Beta apoptosis: 24; Mdm2 MdmX PPI: 54*; Mdm2-MdmX conf: 26

What do the screens show for `COc1ccc(-n2c3c(cc(C(=O)NNc4ccccc4C)c2=O)C(=O)CC(C)(C)C3)cc1`?
CSC inhib: -12; MPTP inh: 1; Calb FLC: -7; SKKanGAS inh: -3; Beta apoptosis: 1; Mdm2 MdmX PPI: 32

How did COc1ccc(Nc2c(CCc3ccccc3)nc3nc(C)cc(C)n23)cc1 do in these assays?
MPTP inh: 0

Results for C/C=C/c1cc(CN2CCN(c3ccccc3)CC2)c(O)c(OC)c1 ?
CSC inhib: 22; MPTP inh: 1; Calb FLC: -4; SKKanGAS inh: 0; Beta apoptosis: 5; Mdm2 MdmX PPI: 82*; Mdm2-MdmX conf: 45*; FLuc counter: 83*

Results for O=c1c2c3c(sc2ncn1/N=C/c1ccc([N+](=O)[O-])o1)CCCC3 ?
CSC inhib: 103*; MPTP inh: 0; Calb FLC: 12; SKKanGAS inh: 3; Beta apoptosis: 21; Mdm2 MdmX PPI: 58*; Mdm2-MdmX conf: 43*; FLuc counter: 57*

Results for CN(C)c1cc(Nc2ccc(O)cc2)c([N+](=O)[O-])c2nonc12 ?
CSC inhib: 11; MPTP inh: 0; Calb FLC: -6; SKKanGAS inh: -1; Beta apoptosis: -3; Mdm2 MdmX PPI: -3

What do the screens show for `COc1ccc(OC)c(C2=NS(=O)(=O)N(C)C(C(=O)N3CCC4(CC3)OCCO4)=C2)c1`?
CSC inhib: -14; MPTP inh: -2; Calb FLC: 0; SKKanGAS inh: -4; Beta apoptosis: -3; Mdm2 MdmX PPI: 19

Results for CCOC(=O)c1c(NC(=O)COc2ccccc2F)sc2c1CC(C)(C)NC2(C)C ?
CSC inhib: 45; MPTP inh: 0; Calb FLC: 8; SKKanGAS inh: -4; Mdm2 MdmX PPI: 84*; Mdm2-MdmX conf: 72*; FLuc counter: 63*

Results for CCCCN(CC)CCCNC(=O)c1cc2c(-c3ccc(OC)c(OC)c3)nn(C)c2s1 ?
CSC inhib: -2; MPTP inh: 3; Calb FLC: -9; SKKanGAS inh: 3; Beta apoptosis: -1; Mdm2 MdmX PPI: 57*; Mdm2-MdmX conf: 67*; FLuc counter: 82*

Results for COCCNC(=O)C1(C)CCCN(C(=O)c2ccc3ccccc3c2)C1 (configuration not stated) ?
MPTP inh: 0

How did CCCn1c(CC)nc([N+](=O)[O-])c1Sc1ccc(C)cc1 do in these assays?
CSC inhib: -9; MPTP inh: 9; Calb FLC: -3; SKKanGAS inh: 9; Beta apoptosis: -16; Mdm2 MdmX PPI: 64*; Mdm2-MdmX conf: 12

Results for O=S(=O)(Nc1ccc(-c2ccc(NS(=O)(=O)c3ccccc3)cc2)cc1)c1ccccc1 ?
MPTP inh: 1

Results for CCN(CC(=O)N1CCCCC1)S(=O)(=O)c1ccccc1 ?
CSC inhib: -5; MPTP inh: -1; Calb FLC: -17; SKKanGAS inh: -1; Beta apoptosis: -3; Mdm2 MdmX PPI: 15

How did COc1cccc2sc(N(CCCN(C)C)C(=O)c3sc4ccccc4c3Cl)nc12 do in these assays?
CSC inhib: -6; MPTP inh: -2; Calb FLC: -17; SKKanGAS inh: -2; Beta apoptosis: -2; Mdm2 MdmX PPI: -5

What do the screens show for `CCOc1cc(CNCCCN2CCOCC2)cc(Br)c1OCC(=O)Nc1cccc(C(F)(F)F)c1`?
CSC inhib: 14; MPTP inh: 4; Calb FLC: 63; SKKanGAS inh: -14; Beta apoptosis: 69; Mdm2 MdmX PPI: 98*; Mdm2-MdmX conf: 71*; FLuc counter: 45*

How did COc1ccc(C(=O)Nc2ccc(Oc3nc(C)nc4sc(-c5ccccc5)cc34)cc2)cc1OC do in these assays?
CSC inhib: 37; MPTP inh: 1; Calb FLC: -7; SKKanGAS inh: 22; Beta apoptosis: 35; Mdm2 MdmX PPI: 56*; Mdm2-MdmX conf: -4

What do the screens show for `Nc1ncnc2oc(-c3ccco3)c(-c3ccco3)c12`?
MPTP inh: 3; Calb FLC: 16; SKKanGAS inh: -6; Mdm2 MdmX PPI: 52*; Mdm2-MdmX conf: 23

Results for CCC(C)NC(=S)N1CCN(Cc2ccc3c(c2)OCO3)CC1 (configuration not stated) ?
CSC inhib: 5; MPTP inh: 1; Calb FLC: 6; SKKanGAS inh: -4; Beta apoptosis: -5; Mdm2 MdmX PPI: 5

How did CCOC(=O)C1=C(COc2ccccc2)NC(=O)NC1c1ccc(Br)cc1 (configuration not stated) do in these assays?
CSC inhib: 12; MPTP inh: 2; Calb FLC: 13; SKKanGAS inh: 17; Beta apoptosis: 9; Mdm2 MdmX PPI: 31

How did Cc1cc2oc(=O)cc(C)c2cc1NC(=O)CCl do in these assays?
CSC inhib: 27; MPTP inh: 1; Calb FLC: 5; SKKanGAS inh: -4; Beta apoptosis: -4; Mdm2 MdmX PPI: 58*; Mdm2-MdmX conf: 36

Results for N#Cc1c(-c2ccccc2)cc(-c2cccs2)nc1SCC(=O)O ?
CSC inhib: 5; MPTP inh: 2; Calb FLC: 5; SKKanGAS inh: -10; Beta apoptosis: 3; Mdm2 MdmX PPI: 16

How did O=C(CSc1nnc(-c2ccccc2)o1)NC(=O)Cc1ccccc1 do in these assays?
CSC inhib: -4; MPTP inh: 0; Beta apoptosis: -3; Mdm2 MdmX PPI: -2
